GPR151 ag = activates the human receptor GPR151; 1% of 650,000 active; activation, % at 11.2 µM; Q8TDV0; PathHunter beta-arrestin GPR151 cells, luminescence; in the data active = activation above about 4.9%
FBW7 activator = activators of human E3 ligase FBW7. 0.13% of 650,000 active. AID 1259310. normalized activity (activation), % at 26.1 µM. Q969H0. AlphaScreen FBW7–phospho-cyclin E peptide binding, activator screen; in the data active = normalized activity above about 1.9%;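 note: purified mutant Fbw7 with reduced substrate affinity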
TEAD-YAP inh = TEAD-YAP interaction inhibition; 1.4% of 640,000 active; AID 1259422; inhibition, % at 9.12 µM; HEK-TIYL cells, TEAD-Gal4/YAP UAS-luciferase luminescence; in the data active = inhibition above about 32%
MITF inh = human MITF inhibition, primary screen | 0.91% of 650,000 active | inhibition, % at 2.6 µM | O75030 | AlphaScreen MITF homodimerization, bead proximity signal | AID 1259374; in the data active = inhibition above about 50%
GPR151 confirm = confirmation of human GPR151 activators; AID 1508609; activation, % at 11.2 µM; GPR151 PathHunter beta-arrestin cells, luminescence, 90 min; % of EA-reagent control over plate median; 6,700 tested, under 10 active; shares compounds with GPR151 ag;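 active = mean percent activation across replicates above the confirmation screen cutoff of 4.91%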
GPR119 ag = activates human GPR119 in a GPR151 counter-screen; shares compounds with GPR151 ag; GPR119 PathHunter beta-arrestin cells, luminescence, 90 min; 0 = compound-well median, 100 = enzyme-acceptor control; activation, % at 11.2 µM; 0.3% of 6,700 active; AID 1508611;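 active = mean percent activation in the counterscreen above 29.09%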;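 note: counterscreen on off-target GPR119 to flag nonselective hits from the GPR151 activator screen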
Target sequence (Q8TDV5 whole entry, looked up): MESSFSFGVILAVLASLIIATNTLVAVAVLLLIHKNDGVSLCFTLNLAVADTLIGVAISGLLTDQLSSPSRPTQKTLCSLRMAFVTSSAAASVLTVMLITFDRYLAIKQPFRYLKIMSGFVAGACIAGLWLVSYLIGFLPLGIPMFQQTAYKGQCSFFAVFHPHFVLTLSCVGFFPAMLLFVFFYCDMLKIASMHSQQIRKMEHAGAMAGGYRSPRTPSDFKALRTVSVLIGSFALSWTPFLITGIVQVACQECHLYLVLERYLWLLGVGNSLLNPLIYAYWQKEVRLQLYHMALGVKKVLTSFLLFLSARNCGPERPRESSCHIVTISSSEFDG
Numbers stand for hits; - = inactive; . = no result given; ! = a repeat was not active. Compounds with a hit are over-represented: about 3.5% of the library has one in this group of screens.

SMILES	GPR151 ag	FBW7 activator	TEAD-YAP inh	MITF inh	GPR151 confirm	GPR119 ag
COc1ccc(OC)c(-c2c3cc(O)c(=O)cc-3oc3cc(O)c(O)cc23)c1	5.0	-	-	106.9	-	-
CCOC(=O)C1C(=O)CC(C)(O)C(C(=O)OCC)C1c1ccc(OCc2ccccc2)c(OC)c1 (centres undefined)	-	-	-	-	.	.
O=S(=O)(c1ccc(N2CCCC(C(F)(F)F)C2)nc1)N1CCCC1 (centres undefined)	5.8	-	-	-	-	-
Cc1ccc(NC(=O)NC(=O)c2cccc(Cn3cc(C(F)(F)F)ccc3=O)c2)nc1	-	-	-	-	.	.
CSc1ccc(CN2CCN(S(=O)(=O)c3ccc(F)cc3)CC2)cc1	-	-	-	-	.	.
Cc1ccc(Nc2nc(N3CCCC3)nc(N3CCCC3)n2)cc1	-	-	-	-	.	.
O=C(CSCc1ccccc1)N1CCC(Cc2ccccc2)CC1	6.0	-	-	-	-	-
O=C(CCCn1nc(-c2ccccc2)c2ccccc21)NCc1ccccn1	7.6	-	-	-	-	-
O=C1NCC2=C1C(c1ccccc1O)Nc1ccccc1N2 (centres undefined)	9.2	-	-	-	-	-
CCN(CC)S(=O)(=O)c1ccc(S(=O)(=O)Nc2cccc(C(F)(F)F)c2)cc1	-	-	-	-	.	.
COc1cc(-c2cnc3c(Nc4ccc(Cl)cc4)nccn23)cc(OC)c1OC	-	-	-	-	.	.
Cc1ccccc1COc1coc(CN2CCN(c3ccc(F)cc3)CC2)cc1=O	-	-	-	-	.	.
FC(F)(F)c1ccc(Cn2cnc3c(Nc4ccccc4)nc(Nc4ccccc4)nc32)cc1	6.2	-	-	-	-	-
CCn1c(Cc2ccccc2)nnc1SCC(=O)N1CCCCC1	6.3	-	-	-	-	-
c1ccc(COC2CCCN(Cc3nc(-c4cccs4)no3)C2)nc1 (centres undefined)	-	-	-	-	.	.
Cc1nnc2ccc(SCC(=O)N3CCN(Cc4ccc5c(c4)OCO5)CC3)nn12	5.7	-	-	-	-	-
CN(CC(=O)Nc1ccc(Cl)cc1)CC(=O)Nc1ccc(C(N)=O)cc1	5.4	-	-	-	-	-
COc1cccc(CNC(=O)c2cc3ccc(-c4cn[nH]c4)cc3n2CCCO)c1	5.5	-	-	-	-	-
COc1ccc(CN2CCN(Cc3cccc(C)c3)CC2)c(OC)c1OC	-	-	-	-	.	.
CCS(=O)(=O)N1CCC(c2[nH]ncc2-c2cc(C)no2)CC1	5.9	-	-	-	-	-
COC(=O)CN1C(=O)C2(C(C#N)=C(N)Oc3n[nH]c(C(C)C)c32)c2ccccc21 (centres undefined)	-	-	-	-	.	.
COc1ccc(OC)c(NC(=O)CN2C(=O)CC(c3ccco3)Sc3ccccc32)c1 (centres undefined)	-	-	-	-	.	.
Nc1cc(Nc2ccccc2CO)c(C(F)(F)F)cn1	-	-	-	-	.	.
COc1cc(/C=C/C(=O)C(C)(C)O)cc(OC)c1OC	-	-	-	-	.	.
NS(=O)(=O)c1ccc(NC(=S)NC(=O)C(c2ccccc2)c2ccccc2)cc1	5.4	-	-	-	-	-
SMILES	GPR151 ag	FBW7 activator	TEAD-YAP inh	MITF inh	GPR151 confirm	GPR119 ag
CC1CCCN(c2nc3c(c(=O)[nH]2)CCN(CC2CCC=CO2)C3)C1 (centres undefined)	9.5	-	-	-	-	-
Cc1cc(C)cc(N2C(=O)NC(=O)/C(=C\c3ccc([N+](=O)[O-])o3)C2=O)c1	-	-	-	-	.	.
Cc1cccc(NC(=O)c2nc[nH]c2C(=O)Nc2cccc(C)c2)c1	6.6	-	-	-	-	-
O=C(O)c1c(CNCc2ccccn2)c2ccccc2n1Cc1ccccc1	-	-	-	-	.	.
CC(C)OCCCNC(=O)C(=O)NC(C)c1ccccc1 (centres undefined)	5.3	-	-	-	-	-
COC(=O)c1cc(Nc2ccccc2OC)c2cc(Cl)ccc2n1	-	-	-	-	.	.
Cc1cc(N2CCCCC2)nc2ccc(NC(=O)c3cccc([N+](=O)[O-])c3)cc12	17	-	-	-	-	-
OCCNc1nc(-c2csc3ccccc23)nc2c1ncn2Cc1ccc(C(F)(F)F)cc1	6.1	-	-	-	-	-
CCN(CC)c1ccc(C(=O)Nc2sc3c(c2C#N)CCCCC3)cc1	5.1	-	-	-	-	-
O=C1CS/C(=N\N=C\c2ccc(O)cc2)N1	7.4	-	-	-	-	-
CCc1nnc2n1N=C(c1ccc(OC)c(OC)c1)CS2	-	-	-	-	.	.
CCC1CCc2c(sc3nc(SCC(=O)Nc4c(C)cccc4C)n(-c4ccccc4)c(=O)c23)C1 (centres undefined)	8.1	-	-	-	-	-
COc1ccc(C2(NC(=O)c3snnc3C)CCCCC2)cc1	20	-	-	-	-	-
CC1CCN(C(=O)CSc2nnc3n(CC(=O)NC(C)C)c4ccccc4n23)CC1	-	-	-	-	.	.
CCN(CC)CCCN1C(=O)C(C)SC1c1ccccc1[N+](=O)[O-] (centres undefined)	13	-	-	-	-	-
Cc1cccc(N2CCN(c3ncnc4c3c(-c3ccccc3)cn4-c3cccc(Cl)c3)CC2)c1C	6.1	-	-	-	-	-
CCCCn1c(CNC(=O)c2cccs2)nnc1SCC(=O)Nc1sc2c(c1C(=O)OCC)CCCCC2	-	-	-	-	.	.
O=C(O)CCN1C(=O)/C(=C\c2ccco2)SC1=S	11	-	-	-	-	-
COc1cc(Nc2cc(C)nc(Nc3cc(OC)c(OC)c(OC)c3)n2)cc(OC)c1OC	-	-	-	-	.	.
COc1ccc(NS(=O)(=O)c2ccc(OC)c(Cl)c2Cl)cc1OC	11	-	-	-	-	-
CCCN1C(=O)/C(=C/c2ccc(O)c(OC)c2)SC1=S	5.1	-	-	-	-	-
CCOC(=O)c1sc2ncn(/N=C/N(C)C)c(=O)c2c1C	7.1	-	-	-	-	-
Cc1ccc2[nH]c3c(c2c1)CCCC3NC(N)=O (centres undefined)	-	-	-	-	.	.
COc1cccc2cc(C(=O)C3=C(O)C(=O)N(Cc4ccco4)C3c3cccnc3)oc12 (centres undefined)	5.4	-	-	-	-	-
Cc1ccc(NC(=O)c2cccs2)cc1NC(=O)c1cnccn1	5.9	-	-	-	-	-
SMILES	GPR151 ag	FBW7 activator	TEAD-YAP inh	MITF inh	GPR151 confirm	GPR119 ag
O=c1[nH]cc(N=Cc2ccc([N+](=O)[O-])cc2)c(=O)[nH]1	6.5	-	-	-	-	-
O=C(O)CCc1nn2c3ccccc3n(CC(=O)O)c2nc1=O	21	-	-	-	-	-
C#CCNc1ncnc2c1nnn2Cc1ccccc1	-	-	-	-	.	.
CC(C)(CN1CCN(CCC#N)CC1)NS(=O)(=O)c1ccccc1	-	-	-	-	.	.
O=c1c2ccccc2c(-c2ccc(Br)cc2)nn1-c1ccccc1	-	-	-	-	.	.
COCCNC(=O)[C@@H]1C[C@H](NCc2ccccc2Cl)CN1C1Cc2ccccc2C1	6.4	-	-	-	-	-
Clc1ccc(-n2ncc3c(N4CCN(c5ccc(Cl)c(Cl)c5)CC4)ncnc32)cc1	-	-	-	-	.	.
COc1ccc(OCC(=O)OCCCN(C)C)cc1	-	-	-	-	.	.
Oc1oc(-c2ccccc2Br)nc1C=Nc1ccc(I)cc1	9.3	-	-	-	-	-

Screening results as filed in PubChem BioAssay.
